Screening results (PubChem BioAssay)
Pf Dd2 inh: inhibitors of Plasmodium falciparum Dd2 growth; 4.3% of 120,000 active; P. falciparum Dd2 growth, SYBR Green, 72 h; Potency, µM (top dose mostly 28.9 µM), most hits filed as inhibitors; active = well fitted inhibition curve with a large enough effect; also: nearly all actives have a fitted effect of over 65% in size
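Readout: SYBR Green fluorescence, 485 nm excitation, 535 nm emission, after ~16 h lysis at 37C. Before that, Dd2-infected red cells (2.5% hematocrit) grew 72 h with compound, 29 uM top final concentration.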
Numbers stand for hits; – = inactive; ! = not confirmed by another sample; [ ] = another dose, or the depositor's remark. Only a selection was taken, and hits are over-represented in it overall.

SMILES	Pf Dd2 inh
COc1ccc(C2N=C(N)Nc3nc4ccccc4n32)c(OC)c1OC (stereo not given)	–
CN(Cc1ccccc1)C(=O)CCNc1c(-c2cccc(F)c2)nc2cnccn12	–
COC1CN(C2CCNCC2)C12CCOCC2 (stereo not given)	–
O=C1[C@@H]2C[C@@H](CN2C2CCOCC2)Oc2ccccc2N1Cc1ccccc1	–
CS(=O)(=O)c1ccc(-c2ccc(CN3CCOCC3)cn2)cc1	–
CNCc1ccc(N2CCCC2)cc1	–
CCn1cc(S(=O)(=O)N2CCC(C(=O)O)(n3cccn3)CC2)cn1	–
O=C1CC2(CCN(C(=O)c3ccccn3)CC2)Oc2ccccc21	–
O[C@@H]1CCN(Cc2nc(C3(O)CCN(CC4CCCCC4)CC3)cs2)C1	–
COCc1ccc(C(=O)NCc2cc3n(n2)CCCN(CC(C)C)C3)o1	–
Cc1nc(-c2c3n(c(=O)n(CC(=O)Nc4cccc(C(C)C)c4)c2=O)CCCCC3)no1	–
COc1ccc(CNC(=O)Cn2c(C)cc3nc4n(c(=O)c32)CCCC4)cc1	–
Cc1ccc2nc(-c3ccc(C)o3)c(Nc3ccc4c(c3)OCCO4)n2c1	–
CCCCN(C)CCNC(=O)Cn1ncc2c([nH]c3ccccc32)c1=O	–
O=C(c1cnc2c(c1)N([S+](=O)([O-])c1cccnc1)CCC2)N1CCC[C@@H]1c1ccc(F)cc1	–
CCC[C@@H]1CN(S(=O)(=O)c2ccc(OC(F)F)cc2)C[C@H]1N(C)C	5.62µM
O=C(CCC(F)(F)F)NC1CC(=O)N(Cc2ccccc2Cl)C1 (stereo not given)	–
Cc1cc2cc(-c3c(C)noc3C)nc(N3CCN(c4ccccn4)CC3)c2o1	–
CCOc1ccc(NC(=O)c2cc(S(=O)(=O)N3CCOCC3)ccc2F)cc1	–
COc1ccccc1Nc1ncc2c(n1)CN(C(=O)C1CCC(OC)CC1)CCN2 (stereo not given)	–
Cc1ccc2nc(N(Cc3cccnc3)C(=O)CCS(=O)(=O)c3ccccc3)sc2c1	–
O=C(O)C1CN(CC2CC2)CCN(C(=O)c2cc(=O)[nH]o2)C1 (stereo not given)	–
CN1CC(=O)N(C2CCC2)Cc2c1ncnc2N1CCCCC1	–
Cc1ccc(NC(=O)Cn2c(N3CCN(c4ccccc4)CC3)nc(C)cc2=O)c(Cl)c1	–
O=C1NC(=NC2CCCC2)C2(CCN([S+](=O)([O-])c3ccccc3)C2)N1c1cc(F)cc(F)c1 (stereo not given)	–
SMILES	Pf Dd2 inh
COc1ccc(-n2nc(C(=O)NCCc3ccc(OC)c(OC)c3)c3c4ccccc4n(C)c3c2=O)cc1Cl	2µM
COc1ccc(CN2CC[C@H](c3nnc(-c4ccncc4)o3)C2)cc1	–
CCC1COCCN1Cc1cn(-c2ccccc2)nc1-c1ccc(OC)cc1F (stereo not given)	12.6µM
Cn1ncc2c(C(=O)NCc3ccc(F)cc3)cc(-c3ccc([S+](C)(=O)[O-])cc3)nc21	–
O=C(c1ccccn1)N1CCC(N2CCOC2=O)CC1	–
Cc1ccccc1NC(=O)C1=NO[C@@H]2CN(CCc3ccccc3)C[C@H]12	–
O=C(CCc1ccc(=O)[nH]n1)N1CCC2(CCCNC2=O)C1 (stereo not given)	–
CCCNC(=O)N1CC(Oc2ccccc2-c2nc(CCOC)no2)C1	–
Cn1nc(-c2ccc3ccccc3c2)cc1[C@H]1CN2CC[C@H]1C[C@@H]2CNC(=O)Nc1cccc(C#N)c1	–
COc1ccc(C(=O)N2CCC(C(NC(=O)c3cccc(OC)c3)C(=O)N3CCCC3)CC2)cc1 (stereo not given)	–
Cc1cccc(NC(=O)CN2C(=O)NC3(CCC(C)CC3)C2=O)c1C (stereo not given)	–
CC1=C[C@@H](CNC(=O)C2CCCCC2)[C@H](C(C)C)C[C@H]1Cc1nc2c(C)cccc2[nH]1	–
Cc1ccccc1Cn1cnc2c(oc3ccccc32)c1=O	8.91µM
CNC(=O)CN(C)Cc1cc(Cl)ccc1OCC(O)CN1CCCCCC1 (stereo not given)	2.8µM
CCOC(=O)C1(C/C=C/c2ccccc2)CCCN(C(=O)C2CCOCC2)C1 (stereo not given)	–
CCn1nccc1C(=O)N1CCC2(CC1)C(OC)CN2c1cccc(F)c1 (stereo not given)	–
O=C(NCc1ccccc1)c1ccccc1OC1CN(Cc2ccsc2)C1	4µM
COc1ccc(OC)c(S(=O)(=O)N2CCC(Oc3ccccc3-c3nc(C)no3)C2)c1 (stereo not given)	–
O=C(c1ccc(C(F)(F)F)cc1)N1CCC2(CC1)CN[S+](=O)([O-])c1ccccc1N2	–
O=C(c1ccc(C(F)(F)F)cc1)N1CCN2C(=O)N(C3CCCCC3)C[C@H]2C1	–
O=C(NCCc1ccccc1)c1ccc(CSc2nc3ccncc3n2Cc2ccc(F)cc2)cc1	7.08µM
CCCC(=O)N1CCC(N2CC3CC(C2)[C@H]2CCCC(=O)N2C3)CC1 (stereo not given in full)	–
Cc1ccccc1CN1C(=O)c2ccccc2S(=O)c2ccc(C(=O)NCc3ccccc3)cc21 (stereo not given)	–
COC(=O)N1CCC2(C1)C(=O)N(CCc1ccccc1)c1ccccc12 (stereo not given)	13µM!
O=C(COc1ccc(F)cc1)N1CCC(Oc2ccc(-c3noc(C4CC4)n3)cc2)C1 (stereo not given)	–[5.79 µM]
SMILES	Pf Dd2 inh
Cc1ccc2nc(N(Cc3cccnc3)C(=O)Cc3ccccc3)sc2c1	5µM
COc1ccc(-c2cc3ccc(O)c(CN4CCCC(C)C4)c3oc2=O)cc1OC (stereo not given)	4.5µM
O=C(NCCc1ccc(Cl)cc1)c1ccc(Cn2c(=O)[nH]c3ccccc3c2=O)cc1	–
Cc1ccc2[nH]c(=O)c3cc(C(=O)NCCCN4CCC(C)CC4)sc3c2c1	8.9µM
COc1ccccc1[C@@H]1CN(C(=O)CN2CCOCC2)C[C@H]1C(=O)O	–
COC1C(=O)N(CC2CC2)C12CCN(C(=O)Cc1cccc(F)c1)CC2 (stereo not given)	–
COCC(=O)NC[C@H]1O[C@@H](CC(=O)NCCN(C)C)[C@H](O)[C@@H]1O	–
CCc1nnc2ccc(NC3CC3)nn12	–
COC(=O)c1ccc2nc(C[C@@H]3C[C@@H](C(C)C)[C@H](CNC(=O)COCC(=O)O)C=C3C)[nH]c2c1	–
NC(=O)c1n[nH]c2c1CN(CC1(O)CNCCOC1)CC2 (stereo not given)	–
CC(C)c1ccc(CNC(=O)c2noc(-c3ccc4c(c3)OCO4)n2)cc1	–
Cn1nc(C(=O)NC2CCCc3c2[nH]c2ccccc32)c2ccccc2c1=O (stereo not given)	7.08µM
CCCCc1ccc(C(=O)Nc2ccc3nc(N4CCN(CC)CC4)cc(C)c3c2)cc1	4.5µM
CCc1ccc(NC(=O)C2CCCN(c3nnc(C)c4c(C)n(-c5ccccc5)nc34)C2)cc1 (stereo not given)	–
COc1ccc(F)c(CN2CCCC3(CCN(C(=O)c4ccsc4)C3)C2)c1 (stereo not given)	–
O=S(=O)(c1cccc(Cl)c1)c1nnn2c1nc(NC1CCCC1)c1sccc12	12.6µM
Cc1ccc(-c2noc([C@@H]3Cc4nc[nH]c4CN3Cc3cccs3)n2)cc1	–
O=C1N[C@@H]2CCN(C(=O)c3ccc(C(F)(F)F)cc3)[C@@H]2C(=O)N1c1ccc(F)cc1	–
COc1ccc(C(=O)NC2CCN(c3cnn(CC4CC4)c(=O)c3)CC2)cc1F	–
COCCNC(=O)C(NC(=O)c1cccc(OC)c1)C1CCN(C(=O)c2ccc(C)cc2)CC1 (stereo not given)	–
COc1ccc(C2Cn3nnc(-c4nc(-c5ccc(C)cc5)no4)c3CO2)cc1 (stereo not given)	–
